The whole screen tested about 220,000 compounds, of which about 530 (0.24%) were called active. The entries come from a sample that favours actives as a whole. Measured potencies and affinities stand elsewhere. Unmarked numbers belong to inactive results. Rule as the data show it: active = inhibition above about 13%; inconclusive = no clear call, values can overlap the other calls; inactive = below that.

Chain of Bifunctional protein GlmU (Mycobacterium tuberculosis (strain ATCC 25618 / H37Rv)) (P9WMN3 whole entry, looked up): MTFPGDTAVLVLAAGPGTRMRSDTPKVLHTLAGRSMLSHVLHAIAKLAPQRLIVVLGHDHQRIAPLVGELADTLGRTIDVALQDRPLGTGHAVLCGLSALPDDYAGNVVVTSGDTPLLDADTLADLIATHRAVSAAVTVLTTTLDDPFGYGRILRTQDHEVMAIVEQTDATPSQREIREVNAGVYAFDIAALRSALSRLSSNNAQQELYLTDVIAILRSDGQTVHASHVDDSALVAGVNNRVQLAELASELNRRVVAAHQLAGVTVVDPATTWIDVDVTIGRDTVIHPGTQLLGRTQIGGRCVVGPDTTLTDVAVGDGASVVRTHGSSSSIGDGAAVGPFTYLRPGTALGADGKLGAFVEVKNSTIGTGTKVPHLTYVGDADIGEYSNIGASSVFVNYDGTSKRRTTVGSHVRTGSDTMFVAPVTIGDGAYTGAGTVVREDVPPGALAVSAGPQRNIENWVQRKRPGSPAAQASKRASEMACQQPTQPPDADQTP

This test has as its target Bifunctional protein GlmU (Mycobacterium tuberculosis (strain ATCC 25618 / H37Rv)) (UniProt P9WMN3). Briefly: inhibition of mycobacterial GlmU enzyme – biochemical, glucosamine-1-phosphate acetyltransferase (AID 1376).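 Also: 0% = complete reaction with vehicle and 100% = reaction without substrate.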 The note with it: M. tuberculosis GlmU acetyltransferase enzyme assay; hits give high values;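 tested at 30 µM in the primary screen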.
The inhibition is the change of the read-out against control, counted positive when it falls. `Cc1ccc(-c2c(C)n([O-])c3c([n+]2=O)CCC3)o1`: the inhibition is 1.5%.

On to `O=C(CSc1nc2ccccc2[nH]1)Nc1ccc(F)cc1`, for which the inhibition is -1.92%.

`COc1cccc2c1NC(C(=O)O)C1CC=CC21` (stereo not drawn): the inhibition is 60.8% (active).

On to `Nc1ncnc(Nc2ccc(S(N)(=O)=O)cc2)n1`, for which the inhibition is -0.83%.

As for `O=C/C(=C\Nc1ccc(Cl)cn1)c1nc2ccccc2o1`, the inhibition is 0.28%.

Take `COC(=O)c1c(NC(=O)C2COc3ccccc3O2)sc2c1CCN(C(C)=O)C2` (stereo not drawn): the inhibition was 2.68%.

In the case of `CC(NC(=O)CSC(=S)N(C)C)C12CC3CC(CC(C3)C1)C2` (stereo not drawn), the inhibition is 2.22%.

Consider `O=C1NC(=O)N(c2cccc(Cl)c2)C(=O)/C1=C\c1ccc(Sc2nc3ccccc3[nH]2)o1`, for which the inhibition was 22.4%.

As to `COc1cc(/C=C2/SC(=Nc3ccc(O)cc3)NC2=O)cc(OC)c1O`, the inhibition is 7%.

In the case of `O=C(/C=C/c1ccco1)Nc1ccccc1C(=O)Nc1cccc(C(=O)O)c1`, the inhibition was 3.1%.

On to `Cc1ccccc1CSc1nnc(-c2cnccn2)n1C`, for which the inhibition is 4.71%.

For `Cc1ccc(NC(=O)CCC(=O)OC(C(=O)c2ccc(C)c(C)c2)c2ccccc2)c(C)c1` (stereo not drawn), the inhibition was 1.52%.

For the compound `COc1ccc(C(C(=O)NC(C)(C)C)N(CC2CCCO2)C(=O)CCC(=O)Nc2cc(C)on2)cc1` (stereo not drawn), the inhibition was 16.9% (active).

With `CCNc1cc(Nc2c(C)n(C)n(-c3ccccc3)c2=O)c([N+](=O)[O-])c2nonc12`, the inhibition was 2.95%.

With `O=C(O)c1cc(O)ccc1-c1ccc(O)cc1`, the inhibition was 0.42%.

With `Cc1ccc(C)n1-c1ccc(C(=O)O)cc1`, the inhibition is 11.1%.

For the compound `CCN(CC)S(=O)(=O)c1cc(NC(=O)COC(=O)CCC(=O)c2cccs2)ccc1C`, the inhibition was 1.97%.

In the case of `CCN1CCN(CCC2Oc3cc([N+](=O)[O-])ccc3NC2=O)CC1` (stereo not drawn), the inhibition is -2.08%.

Take `Nc1c(C(=O)Nc2ccccc2)sc2nc3c(c(-c4ccco4)c12)CCC3`: the inhibition was -1.21%.

On to `c1ccc2oc(-c3[nH]ncc3CN3CCSCC3)cc2c1`, for which the inhibition is 0.41%.

With `O=C(O)c1ccc(Oc2c(C(F)(F)F)oc3cc(O)ccc3c2=O)cc1`, the inhibition was -3.31%.

With `CCOc1ncccc1C(=O)N1CCN(C(c2ccccc2)c2ccccc2)CC1`, the inhibition was 7.04%.

`COC(=O)C1C(c2ccccc2)C=CC(c2ccccc2)C1C(=O)O` (stereo not drawn): the inhibition was 2.66%.

Consider `COc1cc2c(cc1NS(=O)(=O)N1CCCCC1)oc1ccccc12`, for which the inhibition was 14.6% (active).

With `Cn1c(SCC(=O)c2ccc3c(c2)NC(=O)CO3)nc2ccccc21`, the inhibition is -5.28%.

For `COc1ccc(/C=N/NC(=O)CCN2CCCCC2c2cccnc2)cc1Cn1cc([N+](=O)[O-])cn1` (stereo not drawn), the inhibition was 12.8% (active).

Regarding `CC(=O)NC(=O)NC1OC(=O)C(Cl)=C1Cl` (stereo not drawn), the inhibition was 2.53%.

As for `COc1ccc(C2NC(=S)NC(C)=C2C(=O)Nc2ccccn2)cc1` (stereo not drawn), the inhibition was 2.34%.

The values are drawn from PubChem BioAssay AID1376 (SRMLSC, 2008).
